# Marburg entry inh: blocks Marburg virus binding to or entry into cells. AID 540276. Marburg virus pseudotyped entry inhibition, cell reporter. Potency, µM (doses to about 37.8 µM), actives largely listed as inhibitors. 300,000 tested, 1.8% active; calls by dose curve; tested in HEK293 cells
# HCMV inh: inhibitors of human cytomegalovirus; HFF cells, HCMV-luciferase reporter, 72 h; active compounds read low; activity change, negative = inhibition, % at 57.5 µM; 410,000 tested, 4.5% active; AID 1259415; in the data active = activity change below about -60%; inconclusive = no clear call, values can overlap the other calls; inactive = above about -39%
#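 Steps: HFFs plated, 16 h 37C; compounds added; HCMV-luciferase added to MOI 1 PFU/cell; 72 h 37C; OneGlo reagent, 5 min room temperature; luminescence read, normalized to controls.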
# Lassa entry inh: Lassa virus entry inhibition | Lassa virus pseudotype entry inhibition, cell reporter | Potency, µM (titrated, usually from 37.9 µM), hits mostly inhibitors | 300,000 tested, 1.2% active | AID 540256; calls by dose curve; tested in HEK293 cells; also: nearly all actives have a fitted effect of over 50% in size
# Pf growth 48h: inhibits P. falciparum growth in the first generation, 48 h. Potency, µM (doses to about 28.7 µM), hits mostly inhibitors. P. falciparum luciferase growth in erythrocytes, 48 h. 310,000 tested, 5.9% active. AID 504832
#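 Luminescence readout; reporter = integrated firefly luciferase in P. falciparum. RBC culture at 2% hematocrit, 0.1% parasitemia final, 37 C/5% CO2; decreased signal taken as growth inhibition.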
# HCV inhibitor: inhibitors of hepatitis C virus infection; Huh7.5.1 HCVcc-Cre infection, luciferase reporter, 44 h; Potency, µM (series often up to 41.8 µM), hits mostly inhibitors; 340,000 tested, 3.4% active; AID 651820
#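 A cell-based infection assay in which seeded cells (1,000 per well) receive test compound after 4 h, are inoculated with HCVcc-Cre at approximately 0.5 moi, and are incubated 44 h before luminescence detection.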
# Pf growth 96h: P. falciparum growth inhibition at 96 hours; Potency, µM (series often up to 28.7 µM), usual class: inhibitors; P. falciparum luciferase reporter growth, 96 h; 320,000 tested, 6.9% active; AID 504834
#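 96 h incubation, 37 C, 5% CO2, of luciferase-reporter P. falciparum-infected RBCs (2% hematocrit, 0.05% parasitemia final) with test compounds; endpoint luminescence.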
# Hits are given with their value; . = inactive; ? = inconclusive; / = no result given; [ ] = remark or other dose. Only some compounds are listed: those with a hit (about 14% of all), similar ones and a draw of the others. Unless noted, calls follow the shape of the dose curve; as a rule, active = well fitted inhibition curve with a large enough effect; inconclusive = small, poorly fitted or top-dose-only effect, or another doubt; inactive = no such curve, though single readings can be large or run the other way.
SMILES,Marburg entry inh,HCMV inh,Lassa entry inh,Pf growth 48h,HCV inhibitor,Pf growth 96h
C#CCN(C[C@@H]1[C@@H](OC(=O)NCC2CCCCC2)[C@@H](OC(=O)NCC2CCCCC2)Cn2c(=O)ccc(=O)n21)S(=O)(=O)c1ccc(C)cc1,/,-102.2,/,/,/,/
Cc1sc2ncnc(N3CCC(C(=O)N(C)CC(=O)Nc4cccc(F)c4)CC3)c2c1C,/,-88,/,/,/,/
Cc1cc(S(=O)(=O)N2CCC3(CC2)OCCO3)c(C)cc1Cl,.,.,.,.,.,.
Cc1cc(C)c(NS(=O)(=O)c2ccc(-c3coc(C)n3)cc2)c(C)c1,/,.,.,/,/,/
O=C(CCCn1c(=S)[nH]c2ccc(Br)cc2c1=O)N1CCN(c2ccccn2)CC1,?,.,.,.,?,/
O=c1c2cc(Br)ccc2[nH]c(=S)n1Cc1ccccc1,.,-63,?,?,.,.
COc1ccc(CNC(=O)C2=CC(c3ccc(OC)cc3)=NS(=O)(=O)N2C)cc1,/,.,/,.,.,.
COc1ccc(CNc2nc3ccccc3n2Cc2ccc(Cl)cc2)cc1OC,11µM,.,?,?,?,?
COc1ccccc1N(CC(=O)N1CCC(C)CC1)S(=O)(=O)c1ccc(C)cc1,.,.,.,/,/,/
CCOC(=O)c1cn(-c2c(Cl)cccc2Cl)c2cc(Cl)c([N+](=O)[O-])cc2c1=O,.,?,?,13µM,?,8.3µM
O=C1c2ccccc2C(c2nnnn2-c2ccc3c(c2)OCCO3)N1Cc1ccc2c(c1)OCO2 (stereo not drawn),/,.,/,/,/,/
COC(=O)C1=C(C)N(Cc2ccccc2)C(=NCCc2cccnc2)NC1c1ccccc1 (stereo not drawn),.,/,/,/,/,/
O=c1ccc(Oc2nc(N3CCCCC3)nc(N3CCCCC3)n2)n[nH]1,.,.,.,.,?,3.7µM
Cc1ccc(C)c(OCC(=O)Nc2ccncc2)c1,/,.,/,.,.,.
Cc1cc(Cl)c(S(=O)(=O)N2CCCCCC2)cc1OCC(N)=O,.,.,.,?,.,?
CN(C)CCN(C)C1CN(C2CCCC2)S(=O)(=O)C1 (stereo not drawn),/,.,/,/,/,/
CC(=O)Nc1ccc(NC(=O)Cn2c(=O)n(-c3ccccc3)c(=O)c3oc4ccccc4c32)cc1,?,.,.,.,.,.
Cc1nn(CCc2nn[nH]n2)c2nc(-c3ccccc3)cc(C(F)(F)F)c12,.,.,.,.,.,.
Cc1ccccc1C(=O)Nc1ccc(-c2nc3ccc(C(=O)c4ccccc4)cc3[nH]2)cc1,?,?,?,8.3µM,11µM,?
O=C(c1ccccc1)c1ccc2nc(-c3ccc(NC(=O)c4ccccc4Br)cc3)[nH]c2c1,.,.,.,?,25µM,?
CCC(=C(c1ccc(OC)cc1)c1ccc(OC)cc1)c1cn(CC(O)CN(CCO)CCO)c2ccccc12 (stereo not drawn),?,.,?,9.28µM,?,?
COc1ccc(Cn2c(=O)c3cccnc3n(CC(=O)Nc3ccc(C)c(F)c3)c2=O)cc1,?,.,/,/,/,/
CCc1ccc(CN(Cc2ccco2)c2cnc(S(C)(=O)=O)nc2C(=O)Nc2ccc(C)c(Cl)c2)cc1,?,.,.,/,/,/
Cc1ccc(-c2nc(NC(=O)CSc3nnc(C)s3)ns2)cc1,/,.,/,/,.,.
CCOC(=O)N1CCN(CCc2ccccc2)CC1,/,?,/,.,.,10µM
SMILES,Marburg entry inh,HCMV inh,Lassa entry inh,Pf growth 48h,HCV inhibitor,Pf growth 96h
Cc1ccc2c(c1)c(N1CCCC1=O)c(C(=O)Nc1ccc(F)cc1F)n2C,/,.,.,/,/,/
Cc1cc(OCCn2cc(/C(N)=N/O)c3ccccc32)ccc1Cl,?,.,.,?,7.08µM,?
COCCN(C(=O)c1snc(C(N)=O)c1N)C(C(=O)NC1CCCC1)c1cc(OC)c(OC)c(OC)c1 (stereo not drawn),.,.,.,.,.,?
CN1OC(C)(CC(=O)NCc2ccccc2)N=C1c1ccccc1F (stereo not drawn),/,.,/,/,/,/
Cc1ccc(C(=O)c2cn(Cc3ccccc3)c3nc(C)ccc3c2=O)cc1,?,-73,.,/,/,/
Cc1ccc(Cc2c(-c3ccc(C#N)cc3)nc3c4ccccc4ccn23)cc1,/,.,/,/,/,/
CC[C@H](C)C(C(=O)N1CCN(C(=O)OC(C)(C)C)CC1)n1cc(C(Cc2ccc(O)cc2)NC(=O)OC(C)(C)C)nn1 (stereo partly drawn),/,.,/,?,.,1.7µM
Cn1c(SCC(=O)NCc2ccccc2)nc2ccccc21,.,-100.1,.,.,.,.
Cc1ccc(NC(=O)Nc2nnc(N(C)C3CCCCC3)s2)c(Cl)c1,.,.,.,/,/,/
CCCN(C(=O)Cc1nc(-c2ccc(OC)cc2)no1)c1ccccc1C,/,.,.,/,/,/
COc1cccc(-c2nc(-c3ccccc3)c(-c3ccccc3)[nH]2)c1OCC(=O)O,/,.,/,?,.,.
CN(C)S(=O)(=O)c1cccc(C(=O)NCC2CCCCC2)c1,.,-78,.,.,.,.
COc1ccc(CCNC(=O)c2cc(C3CC3)on2)cc1OC,/,.,/,.,.,.
COc1ccccc1C1=CC(=O)C[C@H](c2ccc(Cl)cc2)C1,/,.,/,7.4µM,?,?
CCCN1CCN(C(=O)C2CCCN(c3ncnc4c3nc3n4CCCCC3)C2)CC1 (stereo not drawn),.,.,.,?,.,.
O=[N+]([O-])c1ccc(N2CCN(S(=O)(=O)c3ccccc3)CC2)cc1NCC1CCCO1 (stereo not drawn),.,.,.,.,.,?
O=S(=O)(c1ccc(SCc2ccc(Br)cc2)nc1)N1CCCCC1,.,.,.,?,.,.
Cc1cc(C(=O)Nc2ccncc2)c2ccccc2n1,/,/,/,?,.,13µM
CC(=O)n1cc([C@@H]2C=C(C(=O)NCc3ccccc3)O[C@H](OCc3ccc(CO)cc3)C2)c2ccccc21,/,.,/,11.7µM,?,5.22µM
Clc1ccc(CN2CCc3c([nH]c4ccccc34)C2)cc1Cl,/,.,/,?,?,?
Cc1ccc(-c2nnn(CC(=O)N(c3ccccc3)C(C(=O)NCC3CCCO3)c3cccs3)n2)o1 (stereo not drawn),.,.,.,.,.,10µM
CC(C)OC(=O)C(C(=O)C(F)(F)F)c1cc(NS(=O)(=O)c2ccc3ccccc3c2)c2ccccc2c1O (stereo not drawn),.,/,?,9.3µM,?,3.3µM
Cc1cccc(NC(=O)c2cc(S(=O)(=O)NCc3ccc4c(c3)OCO4)ccc2F)c1C,/,.,.,/,/,/
CCc1cc2c(=O)[nH]c(N3CCCC3)nc2s1,.,.,?,.,.,.
CCn1c(C)c(C)c2cc(C(=O)NCCCN3CCCCCC3)ccc21,?,.,?,.,?,?
CCOC(=O)CN(C(=O)CSc1nnc2c(n1)[nH]c1ccc(F)cc12)c1ccccc1,?,.,.,13µM,.,.
NS(=O)(=O)c1ccc(N=Cc2c(O)[nH]c3ccc4ncsc4c23)cc1,/,/,7.05µM,/,/,/
COC(=O)NNC(=O)COc1ccc(Cl)cc1,.,-108,?,.,.,.
